We go through 27 compounds from PubChem BioAssay (Tox21).

Test [1] can be described thus: qHTS RealTime-Glo MT Cell Viability Assay in HEK293 cells - 0 hour (AID 1224880). Note: top concentration of the series differs between compounds; nearly all actives have a fitted effect of over 45% in size. The method in brief: (§1)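 Cells were seeded together with NanoLuc luciferase and a prosubstrate that viable cells reduce to a luciferase substrate. After a 5 h incubation at 37 C/5% CO2, compounds were added and luminescence was measured repeatedly during 40 h of treatment.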
Background: Quantitative high-throughput screening tests each substance at several concentrations.

Test [2] in a line: A CellTox Green Cytotoxicity Assay to monitor cytotoxicity in HEK293 cells - 32 hour (AID 1224881). Note: nearly all actives have a fitted effect of over 40% in size. The method in brief:
(§2)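 Nonlytic real-time cytotoxicity: HEK293 + CellTox Green reagent plated, 5 h preincubation, pintool compound addition (23 nL in DMSO), 37 C for 40 h, fluorescence measured at successive time points.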

Test [3] is described as follows: A CellTox Green Cytotoxicity Assay to monitor cytotoxicity in HepG2 cells - 0 hour (AID 1224882). Note: nearly all actives have a fitted effect of over 35% in size. A digest of the protocol: (§3)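 Read-out is fluorescence of a cyanine dye excluded from live cells that stains DNA of dead HepG2 cells, with signal proportional to cytotoxicity. Plates were read at 0, 8, 16, 24, 32 and 40 h after compound addition.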
Test [4] can be described thus: A CellTox Green Cytotoxicity Assay to monitor cytotoxicity in HepG2 cells - 32 hour (AID 1224883). Note: nearly all actives have a fitted effect of over 50% in size. A digest of the protocol:
as §3

The nature of test [5]: A CellTox Green Cytotoxicity Assay to monitor cytotoxicity in HEK293 cells - 8 hour (AID 1224884). Note: nearly all actives have a fitted effect of over 35% in size. A digest of the protocol:
as §2

A short description of test [6]: qHTS RealTime-Glo MT Cell Viability Assay in HepG2 cells - 16 hour (AID 1224885). Note: nearly all actives have a fitted effect of over 50% in size. The method in brief: (§4)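 Real-time, nonlytic viability: 600 HepG2 cells/well mixed with NanoLuc enzyme plus prosubstrate; 5 h settle, compound (DMSO) added by pintool; luminescence monitored over 40 h at 37 C.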
The nature of test [7]: qHTS RealTime-Glo MT Cell Viability Assay in HEK293 cells - 24 hour (AID 1224886). Note: nearly all actives have a fitted effect of over 50% in size. Note: potency is the fitted concentration of half-maximal effect. The method in brief: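 Cells + reagent dispensed (600 cells/well, HEK293) → 5 h at 37 C/5% CO2 → 23 nL compound in DMSO pinned → 40 h at 37 C → luminescence read at 0, 8, 16, 24, 32, 40 h.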
The nature of test [8]: qHTS RealTime-Glo MT Cell Viability Assay in HEK293 cells - 8 hour (AID 1224887). Note: top concentration of the series differs between compounds; nearly all actives have a fitted effect of over 50% in size. A digest of the protocol: as §1
A short description of test [9]: A CellTox Green Cytotoxicity Assay to monitor cytotoxicity in HEK293 cells - 16 hour (AID 1224888). Note: nearly all actives have a fitted effect of over 35% in size. A digest of the protocol:
as §2

Test [10] is described as follows: qHTS RealTime-Glo MT Cell Viability Assay in HepG2 cells - 0 hour (AID 1224889). Note: nearly all actives have a fitted effect of over 50% in size. A digest of the protocol:
as §4

Where “and” joins values, the source holds several entries; their conditions need not be identical. Equal values may be shown once. Results filed as inconclusive are left out. Some structures have more than one record in an assay (separate samples or runs), and their calls can disagree. Calls of active or inactive are those of the source. Calls come from the whole dose curve; as a rule, active = well fitted curve in the direction sought with a large enough effect in the repeat runs; inconclusive = weak or mixed curves; inactive = no such curve, though single readings can be large; an effect the other way counts as inactive or inconclusive.

With `COc1ccc(C)cc1N`, the call in test [1], in [3] and in test [5] was inactive. For the same compound, the Potency result in [2], in test [4], in [6], in test [7], in test [8] and in test [9] was “inactive” each time. Moreover, in [10], the Potency result was “inactive”.

Take `c1ccc(Oc2ccccc2)cc1`: the call in test [1], in test [3] and in test [5] was inactive. Also, the Potency entry in test [2], in test [4], in [6], in test [7], in test [8] and in [9] was “inactive” each time. Moreover, the Potency result in test [10] was “inactive”.

As to `O=C(O)/C=C/C(=O)O`, the compound was called inactive in test [1], in test [3] and in [5]. The Potency entry in [2], in test [4], in test [6], in [7], in test [8] and in [9] was “inactive” each time. For the same compound, the Potency result in [10] is “inactive”.

For `O=C1c2ccccc2CCc2ccccc21`, the result in [1], in [3] and in test [5] was inactive. Besides, the Potency entry in test [2], in test [4], in test [6], in [7], in test [8] and in test [9] was “inactive” throughout. For the same compound, the Potency entry in test [10] is “inactive”.

On to `CCCCCCC=O`, for which the compound was called inactive in test [1], in test [3] and in test [5]. Besides, the Potency entry in test [2], in test [4], in [6], in test [7], in test [8] and in test [9] was “inactive” throughout. The Potency result in [10] is “inactive”.

As to `CC(C)(C)c1cc(Cc2cc(C(C)(C)C)c(O)c(C(C)(C)C)c2)cc(C(C)(C)C)c1O`, the outcome in [1], in test [3] and in test [5] was inactive. The Potency entry in test [2], in test [4], in test [6], in test [7], in [8] and in test [9] was “inactive” in each case. In addition, in test [10], the Potency result is “inactive”.

For `CNC(=S)N(C)C`, the compound was classed as inactive in test [1], in [3] and in [5]. The Potency entry in test [2], in [4], in test [6], in test [8], in test [9] and in test [10] was “inactive” in each case. In addition, the Potency entry in test [7] is “inactive and 13 µM (active)”.

`CNC(=O)Oc1ccc2c(c1)[C@]1(C)CCN(C)[C@@H]1N2C`: the compound was classed as inactive in [1], in test [3] and in test [5]. Besides, the Potency result in [2], in test [4], in test [6], in test [7], in test [8] and in [9] was “inactive” each time. Moreover, the Potency entry in [10] was “inactive”.

As for `CN/C(=C\[N+](=O)[O-])NCCSCc1csc(CN(C)C)n1`, the outcome in test [1], in [3] and in test [5] was inactive. Further, the Potency result in [2], in test [4], in test [6], in [7], in [8] and in test [9] was “inactive” each time. Further, the Potency result in test [10] is “inactive”.

With `CC1(C)CC(N)CC(C)(CN)C1` (stereo not given), the call in test [1], in test [3] and in test [5] was inactive. Besides, the Potency entry in test [2], in [4], in test [6], in test [7], in [8] and in test [9] was “inactive” throughout. Further, the Potency entry in test [10] was “inactive”.

Regarding `O=c1[nH]cnc2[nH]ncc12`, the call in test [1], in test [3] and in test [5] was inactive. The Potency result in [2], in test [4], in test [6], in [7], in test [8] and in test [9] was “inactive” throughout. Besides, in [10], the Potency entry was “inactive”.

Regarding `Clc1ccccn1`, the outcome in test [1], in [3] and in test [5] was inactive. The Potency entry in test [2], in test [4], in test [6], in test [7], in test [8] and in test [9] was “inactive” throughout. In addition, the Potency result in test [10] was “inactive”.

For `CC(=O)CCC=C(C)C`, the compound was called inactive in test [1], in [3] and in test [5]. Further, the Potency result in test [2], in test [4], in [6], in [7], in [8] and in [9] was “inactive” in each case. The Potency result in [10] was “inactive”.

Consider `C=CC[N+](C)(C)CC=C`, for which the call in [1], in test [3] and in [5] was inactive. Further, the Potency entry in test [2], in [4], in test [6], in [7], in test [8] and in test [9] was “inactive” throughout. Besides, the Potency result in test [10] was “inactive”.

Regarding `CCNc1ccccc1`, the outcome in [1], in test [3] and in test [5] was inactive. Also, the Potency entry in test [2], in [4], in test [6], in test [7], in test [8] and in test [9] was “inactive” each time. Besides, the Potency entry in test [10] is “inactive”.

`COCCOC(=O)c1ccccc1C(=O)OCCOC`: the result in test [1], in [3] and in [5] was inactive. Further, the Potency result in [2], in test [4], in [6], in test [7], in [8] and in test [9] was “inactive” each time. In test [10], the Potency result is “inactive”.

Consider `O=C(O)c1cc2ccccc2cc1O`, for which the compound was classed as inactive in [1], in [3] and in test [5]. In addition, the Potency entry in test [2], in test [4], in [6], in [7], in test [8] and in test [9] was “inactive” in each case. In addition, the Potency result in test [10] was “inactive”.

For `CC(=O)c1ccc(O)cc1`, the call in test [1], in test [3] and in test [5] was inactive. Moreover, the Potency entry in [2], in test [4], in [6], in test [7], in test [8] and in test [9] was “inactive” in each case. Further, in test [10], the Potency entry was “inactive”.

As for `O=C(O)c1ccccc1C(=O)O`, the call in test [1], in [3] and in test [5] was inactive. Besides, the Potency result in [2], in test [4], in test [6], in [7], in [8] and in [9] was “inactive” throughout. Besides, the Potency result in [10] is “inactive”.

Consider `Nc1nc(N)nc(-c2ccccc2)n1`, for which the compound was classed as inactive in test [1], in [3] and in test [5]. In addition, the Potency entry in test [2], in test [4], in [6], in test [7], in test [8] and in test [9] was “inactive” throughout. Moreover, the Potency result in [10] was “inactive”.

As to `CC1(C)S[C@@H]2[C@H](NC(=O)COc3ccccc3)C(=O)N2[C@H]1C(=O)O`, the compound was classed as inactive in [1], in test [3] and in [5]. For the same compound, the Potency result in test [2], in test [4], in [6], in test [7], in test [8] and in [9] was “inactive” in each case. In addition, the Potency entry in test [10] is “inactive”.

For `CC(C)CC(C)O` (stereo not given), the call in [1], in test [3] and in test [5] was inactive. Besides, the Potency entry in [2], in [4], in [6], in [7], in [8] and in test [9] was “inactive” throughout. Moreover, the Potency result in [10] was “inactive”.

On to `Cc1ccc(C(C)C)c(O)c1`, for which the call in test [1], in test [3] and in test [5] was inactive. For the same compound, the Potency result in test [2], in test [4], in [6], in [7], in [8] and in test [9] was “inactive” in each case. Also, in test [10], the Potency result is “inactive”.

As to `CC(C)(Oc1ccc(CCNC(=O)c2ccc(Cl)cc2)cc1)C(=O)O`, the compound was called inactive in [1], in test [3] and in [5]. Further, the Potency result in test [2], in [4], in test [6], in test [7], in test [8] and in test [9] was “inactive” each time. For the same compound, the Potency entry in [10] is “inactive”.

On to `OCc1cccc(Oc2ccccc2)c1`, for which the result in test [1], in [3] and in test [5] was inactive. The Potency result in [2], in test [4], in [6], in test [7], in test [8] and in test [9] was “inactive” in each case. Further, in [10], the Potency result is “inactive”.

Take `C=CC(C)CCCC(C)(C)O` (stereo not given): the outcome in test [1], in test [3] and in test [5] was inactive. Further, the Potency result in [2], in [4], in test [6], in test [7], in [8] and in test [9] was “inactive” in each case. Besides, the Potency result in test [10] was “inactive”.

With `CC(CCO)CC(C)(C)C` (stereo not given), the result in [1], in test [3] and in [5] was inactive. The Potency entry in [2], in test [4], in test [6], in test [7], in test [8] and in test [9] was “inactive” each time. In test [10], the Potency entry is “inactive”.
